Bioassay records deposited in PubChem BioAssay by several laboratories.
A selection: hits, their analogues and other compounds. The true share with any hit is near 3%.
TROY signal inh: blocks TROY-dependent signaling in reporter cells; inhibition, % at 10 µM; AID 1347056; 0.98% of 360,000 active; Q293 LMP1-TROYcd NF-kB luciferase reporter, 4 h;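 active = compounds whose plate-normalised and pattern-corrected inhibition of the luciferase reporter signal at the single screening dose is 50% or more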
LGR2 antag: blocks bursicon-induced cAMP signaling via Drosophila LGR2 | HEK293 LGR2, CRE-luciferase, bursicon-stimulated, 4 h | inhibition, % at 9.99 µM | 0.35% of 380,000 active | AID 720647;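 active = drop in luminescence signal, shown as inhibition above about 50% in the replicate tests, limit read from the data, passing the limit was not always enough; inconclusive = probably only some replicates passing the limit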;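 note: agonist challenge used bursicon conditioned medium at about half maximal strength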
EBV LMP1 NFkB: Epstein-Barr LMP1 NF-kappaB reporter inhibition; LMP1-induced NF-kappaB luciferase reporter cells, luminescence; inhibition, % at 12.5 µM; 0.69% of 350,000 active; AID 504558; in the data active = inhibition above about 41%; inconclusive = no clear call, values can overlap the other calls;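 note: 0% = neutral control wells and 100% = reference inhibitor control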
MITF act: increases MITF-driven TRPM1 promoter luciferase signal; AID 588334; SK-MEL-5 TRPM1-promoter luciferase, 24 h; % of positive control, neutral wells = 0; 0.75% of 300,000 active; activation, % at 12.5 µM;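 active = mean activation of at least 80% with every replicate also reaching 80%; inconclusive = mean reaches 80% but some replicate falls short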;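 note: 0% = neutral control wells and 100% = parthenolide positive control wells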
TRPM1 prom inh: inhibitors of MITF-driven TRPM1 promoter in melanoma cells | SK-MEL-5 TRPM1 promoter luciferase, 24 h | inhibition, % at 12.5 µM | 0.83% of 330,000 active | AID 488899;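 active = mean inhibition across replicates of 60% or more, whatever share of single replicates reaches that level; inconclusive = some that reach 60%, reason not given; inactive = mean inhibition across replicates below 60%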
TWEAK Fn14 block: TWEAK-Fn14 signaling inhibition. TWEAK-stimulated Fn14 reporter cells, luciferase luminescence, 8 h. inhibition, % at 10 µM. 2% of 360,000 active; in the data active = inhibition above about 50%
Numbers without * were called inactive; ? = inconclusive; . = no result given.

SMILES	TROY signal inh	LGR2 antag	EBV LMP1 NFkB	MITF act	TRPM1 prom inh	TWEAK Fn14 block
COC(=O)C1=C(C)N(Cc2ccccc2)C(=NCCc2cccnc2)N[C@H]1c1ccccc1	0.8	.	2.8	12.3	-8.9	-17.3
O=C(NC(=S)Nc1ccc(N2CCCCC2)cc1)c1ccc2c(c1)OCCO2	77.5*	.	18.8	8.6	-6.1	54.9*
C=CC(=O)Nc1cccc(N(C)c2ccnc(Nc3ccc(N4CCN(C)CC4)cc3)n2)c1	46.5	.	44.2*	-18.3	24.8	-3.2
O=C(c1ccc(Cl)cc1)N1CCN(CCOc2ccccc2)CC1	12.1	-2.0	47.1*	-1.4	3.7	9.7
COc1cc2[nH]c(=O)n(CCCCCC(=O)N3CC=C(c4ccccc4)CC3)c(=O)c2cc1OC	25.8	.	12.1	.	17.1	58.7*
CN1[C@H](C(=O)NC2CCC2)[C@@H](CO)[C@@H]2Cn3c(ccc(/C=C/c4ccccc4)c3=O)[C@@H]21	.	9.5	.	.	.	.
O=C(N/N=C/c1c(O)ccc2ccccc12)c1cccc(C(F)(F)F)c1	41.9	21.7	25.6	-70.9	70.7*	41.4
COc1ccc(Nc2ncnc3sccc23)cc1OC	-25.5	-9.2	.	13.7	-50.0	-16.8
COc1ccc(-c2cc(=Nc3ccc(C(=O)O)cc3)c3cc(C)ccc3o2)cc1	-17.5	52.6*	-15.4	61.3	-59.6	71.8*
O=C(N[C@H]1C/C=C\C[C@@H](CC(=O)N(CCO)Cc2ccccc2)C(=O)NC[C@H](c2ccccc2)OC1=O)OCC1c2ccccc2-c2ccccc21	21.2	.	-1.7	.	.	51.5*
COc1cc(-c2noc(C)c2-c2ccc3[nH]ccc3c2)cc(OC)c1OC	11.8	.	-2.9	-28.9	32.2	55.9*
C[C@H]1CN([C@@H](C)CO)C(=O)c2cc(C#CC3CCCCC3)cnc2O[C@@H]1CN(C)Cc1ccncc1	.	5.8	.	.	.	.
C[C@@H]1CN([C@@H](C)CO)C(=O)c2c(c3ccccc3n2C)-c2ccccc2CO[C@H]1CN(C)Cc1ccc(O)cc1	.	10.1	.	.	.	.
C=CC[C@@H](CC(=O)N(CCO)Cc1ccccc1)C(=O)N[C@@H](COC(=O)[C@@H](CC=C)Cc1ccc(F)cc1)Cc1ccccc1	41.5	47.2	0.0	-2.9	2.0	57.5*
COc1ccc(CNC(=O)c2cccc3c(-c4cccnc4)coc23)cc1OC	50.1*	-2.7	.	.	.	64.0*
CCC(=O)N(C)C[C@@H]1Oc2cc(C#CCC3CCCC3)ccc2S(=O)(=O)N([C@@H](C)CO)C[C@H]1C	.	15.3	.	.	.	.
CC1CCCC(C)N1C(=O)c1cc(-c2ccc(Cl)c(Cl)c2)on1 (stereo unspecified)	-23.1	.	-64.6	97.1*	-91.0	-22.2
CN(C)C(=O)C[C@@H]1CC[C@@H](NC(=O)C2CC2)[C@@H](CO)O1	.	-5.9	.	.	.	.
Nc1cc2nc3ccccc3oc-2cc1=O	-23.1	.	-13.4	-88.1	88.3*	14.1
CCCN1[C@H](C(=O)N[C@@H](C)c2ccccc2)[C@@H](CO)[C@@H]2Cn3c(ccc(-c4cccc(F)c4)c3=O)[C@@H]21	.	2.5	.	.	.	.
O=C(C[C@H]1C=C[C@H](NC(=O)CN2CCOCC2)[C@H](CO)O1)NCc1cccc(F)c1	.	-12.4	.	.	.	.
COc1ccc(NC(=S)NNc2ccc([N+](=O)[O-])cc2S(=O)(=O)Nc2ccc(C)cc2C)cc1	29.4	9.6	11.9	-3.2	3.5	36.6
O=C(Nc1ccc2c(c1)[C@H]1C[C@@H](CC(=O)N3CCOCC3)O[C@H](CO)[C@H]1O2)c1ccc2c(c1)OCO2	.	13.6	.	.	.	.
C=CCn1c(SCC(=O)c2cccs2)nc2sc(CC)cc2c1=O	40.6	.	18.1	-20.1	16.3	78.9*
Cc1nn(-c2ccccc2)c(/N=C/c2ccc(O)cc2)c1-c1ccccc1	-75.0	-47.8	-8.5	83.4*	-83.3	-26.4
SMILES	TROY signal inh	LGR2 antag	EBV LMP1 NFkB	MITF act	TRPM1 prom inh	TWEAK Fn14 block
COC(=O)C1=C(C)N(Cc2ccc(C(F)(F)F)cc2)C(=NCc2ccccc2)NC1c1cccc(F)c1 (stereo unspecified)	.	58.1*	.	.	.	.
O=Cc1cn(-c2ccccc2)nc1-c1ccc2c(c1)OCCO2	-46.1	-78.8	-17.6	72.1	-71.0	-6.9
CCc1cc2c(=O)nc3n(c2s1)Cc1ccccc1/C3=C(/O)c1ccc(F)cc1	-1.3	-24.2	-9.1	16.4	-16.6	100.2*
CO[C@H]1CN(C)C(=O)c2ccc(NC(C)=O)cc2OC[C@@H](C)N(C(=O)Cc2cccnc2)C[C@H]1C	.	11.9	.	.	.	.
COc1ccc(N(Cc2cc(=O)[nH]c3ccccc23)C(=O)CCl)cc1	8.7	16.4	1.8	-83.5	85.3*	41.4
CCN(CC)C(=O)CSc1nnc(-c2ccc(F)cc2)n1N	20.1	0.3	-1.7	1.2	1.2	-0.4
C/C=C/c1ccc2c(c1)O[C@@H](CN(C)C(=O)Cc1ccccc1)[C@@H](C)CN([C@@H](C)CO)S2(=O)=O	.	-40.0	.	.	.	.
CC(OC(=O)c1ccc([N+](=O)[O-])s1)C(=O)NC1CCCCC1C (stereo unspecified)	-15.2	1.9	10.1	-77.6	77.5*	14.2
COc1ccc(-c2noc(-c3ccoc3C)n2)cc1OC	-18.1	-166.6	-35.1	88.6*	-79.3	-41.8
CC(=O)N(C)c1ccc(NC(=S)Nc2cccc3ccccc23)cc1	33.2	3.0	-16.6	2.3	-3.2	33.9
CCCOc1ccc(-c2nnc(-c3ccco3)o2)cc1	34.0	.	27.7	13.5	-15.8	72.4*
CC1CCCN(CCCOc2ccc(Cl)cc2Br)C1 (stereo unspecified)	-12.6	-23.7	-0.4	20.4	-27.6	-14.4
Cc1cccc(Cc2cnc(N3C(=N)SC(c4ccccc4)C3=O)s2)c1 (stereo unspecified)	10.7	-0.2	1.8	-1.7	3.2	-1.6
O=C(Nc1ccc(C(F)(F)F)cc1)N1CCN(c2ccnc3cc(Cl)ccc23)CC1	57.8*	17.0	29.0	.	-1.8	24.9
COc1cc(/C=N/NC(N)=S)ccc1OC(=O)c1ccc(C)cc1	8.8	.	-7.4	.	3.5	7.7
COc1ccc(-n2c(C)c([N+](=O)[O-])c3ccc(O)c(CN(C)C)c32)cc1	.	.	69.8*	12.7	-12.8	79.6*
C[C@H](CO)N1C[C@H](C)[C@@H](CN(C)C(=O)Cc2ccccc2)OCCCC[C@H](C)Oc2ccc(N(C)C)cc2C1=O	.	-2.7	.	.	.	.
COc1cc(C(=O)N/N=C/c2cccc(Oc3ccccc3)c2)ccc1O	-14.1	-13.1	1.7	3.0	-4.4	-12.0
COc1ccc(C2CC(=O)c3sc(NC(C)=O)nc3C2)cc1 (stereo unspecified)	62.3*	-11.6	-8.4	25.7	-23.2	72.1*
C[C@H]1CCCCO[C@H](CN(C)Cc2ccc3c(c2)OCO3)[C@@H](C)CN([C@@H](C)CO)C(=O)c2cc(NS(=O)(=O)c3cccs3)ccc2O1	.	4.0	.	.	.	.
CNC[C@@H]1OCCCC[C@H](C)Oc2ccc(NS(C)(=O)=O)cc2C(=O)N([C@H](C)CO)C[C@@H]1C	.	-12.5	.	.	.	.
Oc1ccccc1C1SC(c2ccccc2O)SC(c2ccccc2O)S1 (stereo unspecified)	80.7*	9.8	-13.4	-40.5	42.3	51.4*
O=C(c1ccccc1)N1CC(=O)N2[C@@H](CO)[C@H](c3ccc(C4=CCCC4)cc3)[C@@H]2C1	.	-0.9	.	.	.	.
CN(Cc1nccn1C)C(=O)c1ccc2nc(Cc3ccccc3F)oc2c1	-57.7	-49.4	-27.7	63.3	-104.2	-22.9
